“And” between values parts separate entries of the source, which are not always exact repeats. Identical values can stand only once. Records with an inconclusive call do not appear. The source made the active and inactive calls. Calls follow the shape of the dose curve; as a rule, active = well fitted curve in the direction sought with a large enough effect in the repeat runs; inconclusive = weak or mixed curves; inactive = no such curve, though single readings can be large; an effect the other way counts as inactive or inconclusive.
Assays:
[1] = Caspase-3/7 induction in HepG2 cells by small molecules, qHTS assay (AID 1346978); also: nearly all actives have a fitted effect of over 15% in size
Procedure, shortened: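 Wild-type HepG2 cells, 2,000/well, settled 5 hr at 37 C and 5% CO2, then compound-treated for 17 hr; caspase-3/7 activity read by luminescent Caspase-Glo 3/7 after 30 min at room temperature.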

[2] = Caspase-3/7 induction in CHO-K1 cells by small molecules, qHTS cell viability counter screen (AID 1346979); also: nearly all actives have a fitted effect of over 35% in size; also: potency is read from the fitted curve at half-maximal effect
Procedure, shortened: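 Viability readout by fluorescence (CellTiter-Fluor) on wild-type CHO-K1 cells exposed for 16hr at 37C and 5% CO2 to compounds delivered in DMSO; reagent incubated 1hr before reading.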

[3] = Caspase-3/7 induction in CHO-K1 cells by small molecules, qHTS assay (AID 1346980); also: nearly all actives have a fitted effect of over 15% in size
Procedure, shortened: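 Wild-type CHO-K1 cells exposed to compounds for 17hr at 37 C, 5% CO2. Caspase-3/7 activity then measured by Caspase-Glo 3/7 luminescence after 30min at room temperature.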

[4] = Caspase-3/7 induction in HepG2 cells by small molecules, qHTS cell viability counter screen (AID 1346981); also: series mostly up to about 92 µM; nearly all actives have a fitted effect of over 30% in size
Procedure, shortened: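 In this quantitative HTS counter screen, compounds delivered in DMSO were left on unmodified HepG2 cells for 16 hr at 37 C. Viability was then determined fluorometrically with CellTiter-Fluor, in parallel with caspase-3/7 induction in the same wells.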

[5] = molecular target: Nuclear receptor subfamily 1 group I member 2 (Homo sapiens) (UniProt O75469); assay: Human pregnane X receptor (PXR) small molecule agonists, qHTS assay (AID 1346982); also: nearly all actives have a fitted effect of over 35% in size; also: potency is read from the fitted curve at half-maximal effect
Procedure, shortened: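 Reporter HepG2 cells expressing PXR-Luc are cultured in charcoal-stripped FBS (5%), treated with compounds for 24 hr at 37 C, and assayed by ONE-Glo luminescence after 30 min at room temperature.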

[6] = molecular target: Cytochrome P450 2D6 (Homo sapiens) (UniProt P10635); assay: Cytochrome P450 Family 2 Subfamily D Member 6 (CYP2D6) small molecule antagonists: luciferase reporter qHTS assay (AID 1671196); also: nearly all actives have a fitted effect of over 50% in size; also: potency is read from the fitted curve at half-maximal effect
Procedure, shortened: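 Test chemicals meet CYP2D6 plus proluciferin substrate (10 min, RT); NADPH regenerating solution then drives turnover for 1 h. Detection reagent halts the reaction; luminescence measured after 20 min.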

[7] = molecular target: Cytochrome P450 2C19 (Homo sapiens) (UniProt P33261); assay: Cytochrome P450 Family 2 Subfamily C Member 19 (CYP2C19) small molecule antagonists: luciferase reporter qHTS assay (AID 1671197); also: nearly all actives have a fitted effect of over 65% in size; also: potency is read from the fitted curve at half-maximal effect
Procedure, shortened: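 Enzyme-substrate mix with proluciferin substrate (P450-Glo CYP2C19 system) preincubated with compounds 10 min at room temperature; NADPH regeneration solution added, 37C for 1 h; detection reagent stops reaction, luminescence read after 20 min. Ketoconazole positive control.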

[8] = molecular target: Cytochrome P450 2C9 (Homo sapiens) (UniProt P11712); assay: Cytochrome P450 Family 2 Subfamily C Member 9 (CYP2C9) small molecule antagonists: luciferase reporter qHTS assay (AID 1671198); also: nearly all actives have a fitted effect of over 50% in size; also: potency is read from the fitted curve at half-maximal effect
Procedure, shortened: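 P450-Glo proluciferin substrate with CYP2C9 enzyme; 10 min RT preincubation, then NADPH regeneration 1 h at 37C; luciferin detection reagent 20 min RT, luminescence in relative luminescence units.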

[9] = molecular target: Cytochrome P450 1A2 (Homo sapiens) (UniProt P05177); assay: Cytochrome P450 Family 1 Subfamily A Member 2 (CYP1A2) small molecule antagonists: luciferase reporter qHTS assay (AID 1671199); also: nearly all actives have a fitted effect of over 50% in size; also: potency is read from the fitted curve at half-maximal effect
Procedure, shortened: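 Steps: enzyme-substrate mix dispensed; test compounds and furafylline control pinned in; 10 min room temperature; NADPH regeneration solution added, 1 h; reaction stopped with luciferin detection reagent; luminescence read after 20 min.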

[10] = molecular target: Voltage-gated inwardly rectifying potassium channel KCNH2 (Homo sapiens) (UniProt Q12809); assay: Human Ether-a-go-go-Related Gene (hERG) channel small molecule antagonists: fluorescence cell-based qHTS assay (AID 1671200);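 also: hERG-expressing U2OS cells given a thallium stimulus after FluxOR II dye loading; series mostly up to about 77 µM; nearly all actives have a fitted effect of over 50% in size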
Procedure, shortened: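 Thallium served as the potassium surrogate; its influx into dye-loaded U2OS cells carrying the channel was measured by fluorescence over 2 min.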

[11] = molecular target: Cytochrome P450 3A4 (Homo sapiens) (UniProt P08684); assay: Cytochrome P450 Family 3 Subfamily A Member 4 (CYP3A4) small molecule antagonists: luciferase reporter qHTS assay (AID 1671201)
Procedure, shortened: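 Relative luminescence units after 20 min with luciferin detection reagent served as read-out. Beforehand, CYP3A4 turned over a proluciferin substrate for 1 h at room temperature with NADPH regeneration, following 10 min compound preincubation.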

Measured: Potency

Cytochrome P450 1A2 (Homo sapiens), sequence (P05177 whole entry, looked up): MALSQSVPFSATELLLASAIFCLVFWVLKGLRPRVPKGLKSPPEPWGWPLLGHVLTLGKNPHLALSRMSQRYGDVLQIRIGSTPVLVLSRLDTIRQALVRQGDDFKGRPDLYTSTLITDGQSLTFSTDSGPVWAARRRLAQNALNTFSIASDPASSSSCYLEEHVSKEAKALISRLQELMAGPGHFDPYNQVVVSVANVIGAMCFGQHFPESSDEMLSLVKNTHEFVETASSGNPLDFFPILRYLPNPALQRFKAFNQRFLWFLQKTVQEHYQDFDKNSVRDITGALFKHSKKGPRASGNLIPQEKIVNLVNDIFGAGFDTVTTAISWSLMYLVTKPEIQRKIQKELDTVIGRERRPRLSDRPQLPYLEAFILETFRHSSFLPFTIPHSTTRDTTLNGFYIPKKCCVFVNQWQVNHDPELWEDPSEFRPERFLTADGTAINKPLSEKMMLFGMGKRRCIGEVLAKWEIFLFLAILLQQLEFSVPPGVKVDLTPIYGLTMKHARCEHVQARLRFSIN
Cytochrome P450 3A4 (Homo sapiens), sequence (P08684 whole entry, looked up): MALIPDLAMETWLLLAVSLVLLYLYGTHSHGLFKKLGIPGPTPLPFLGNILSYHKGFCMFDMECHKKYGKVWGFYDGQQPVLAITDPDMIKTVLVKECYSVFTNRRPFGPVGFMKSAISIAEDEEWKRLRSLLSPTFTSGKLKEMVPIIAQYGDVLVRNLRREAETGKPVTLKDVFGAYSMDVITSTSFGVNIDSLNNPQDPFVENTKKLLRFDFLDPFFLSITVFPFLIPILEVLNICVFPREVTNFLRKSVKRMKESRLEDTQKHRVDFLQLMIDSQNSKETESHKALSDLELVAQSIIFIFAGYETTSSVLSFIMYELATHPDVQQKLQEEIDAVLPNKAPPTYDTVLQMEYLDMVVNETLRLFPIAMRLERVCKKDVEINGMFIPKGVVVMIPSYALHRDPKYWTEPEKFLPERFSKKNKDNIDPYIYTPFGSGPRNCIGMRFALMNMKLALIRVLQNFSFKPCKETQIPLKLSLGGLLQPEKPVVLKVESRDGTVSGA
Voltage-gated inwardly rectifying potassium channel KCNH2 (Homo sapiens), sequence (Q12809 whole entry, looked up): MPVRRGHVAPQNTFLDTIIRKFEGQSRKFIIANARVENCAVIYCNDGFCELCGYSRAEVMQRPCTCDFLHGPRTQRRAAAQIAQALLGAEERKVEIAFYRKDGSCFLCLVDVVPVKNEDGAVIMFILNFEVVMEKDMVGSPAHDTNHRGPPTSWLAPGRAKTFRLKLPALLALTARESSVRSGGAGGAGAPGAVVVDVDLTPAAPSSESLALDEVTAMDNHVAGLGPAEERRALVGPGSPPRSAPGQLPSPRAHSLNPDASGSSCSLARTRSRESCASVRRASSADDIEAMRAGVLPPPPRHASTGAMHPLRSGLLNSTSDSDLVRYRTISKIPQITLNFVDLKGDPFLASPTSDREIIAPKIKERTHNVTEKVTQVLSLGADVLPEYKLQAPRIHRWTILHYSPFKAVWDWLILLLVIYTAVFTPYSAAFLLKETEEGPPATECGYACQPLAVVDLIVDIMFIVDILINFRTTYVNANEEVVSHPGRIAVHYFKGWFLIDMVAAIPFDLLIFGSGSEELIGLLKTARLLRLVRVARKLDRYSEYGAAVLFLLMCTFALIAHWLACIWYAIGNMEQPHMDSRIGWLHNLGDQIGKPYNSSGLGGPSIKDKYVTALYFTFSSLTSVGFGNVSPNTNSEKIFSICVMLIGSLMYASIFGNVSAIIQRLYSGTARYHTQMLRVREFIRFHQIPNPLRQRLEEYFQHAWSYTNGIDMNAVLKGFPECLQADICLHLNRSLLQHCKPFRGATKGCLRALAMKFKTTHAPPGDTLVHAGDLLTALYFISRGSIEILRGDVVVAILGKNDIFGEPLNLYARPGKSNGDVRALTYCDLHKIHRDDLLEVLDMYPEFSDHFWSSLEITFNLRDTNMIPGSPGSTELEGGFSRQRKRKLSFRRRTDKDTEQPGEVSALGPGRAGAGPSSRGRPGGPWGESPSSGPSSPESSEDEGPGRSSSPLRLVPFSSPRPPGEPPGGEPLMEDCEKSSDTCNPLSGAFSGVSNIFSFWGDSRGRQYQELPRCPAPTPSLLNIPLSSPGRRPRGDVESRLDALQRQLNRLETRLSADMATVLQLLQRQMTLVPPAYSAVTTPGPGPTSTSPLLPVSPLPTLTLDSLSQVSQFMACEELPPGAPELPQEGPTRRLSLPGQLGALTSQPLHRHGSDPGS
Cytochrome P450 2C9 (Homo sapiens), sequence (P11712 whole entry, looked up): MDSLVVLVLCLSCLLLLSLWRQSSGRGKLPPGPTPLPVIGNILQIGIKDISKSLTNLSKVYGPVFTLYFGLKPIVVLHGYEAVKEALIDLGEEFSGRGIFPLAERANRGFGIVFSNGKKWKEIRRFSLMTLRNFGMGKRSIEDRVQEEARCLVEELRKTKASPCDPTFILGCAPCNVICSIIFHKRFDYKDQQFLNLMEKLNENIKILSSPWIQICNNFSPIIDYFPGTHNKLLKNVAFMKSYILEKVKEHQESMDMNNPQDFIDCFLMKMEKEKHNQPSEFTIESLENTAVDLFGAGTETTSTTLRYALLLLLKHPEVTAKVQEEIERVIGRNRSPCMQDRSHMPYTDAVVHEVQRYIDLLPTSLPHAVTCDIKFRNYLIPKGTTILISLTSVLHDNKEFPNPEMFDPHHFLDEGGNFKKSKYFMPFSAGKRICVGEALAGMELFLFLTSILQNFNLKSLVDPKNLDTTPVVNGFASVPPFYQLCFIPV
Nuclear receptor subfamily 1 group I member 2 (Homo sapiens), sequence (O75469 whole entry, looked up): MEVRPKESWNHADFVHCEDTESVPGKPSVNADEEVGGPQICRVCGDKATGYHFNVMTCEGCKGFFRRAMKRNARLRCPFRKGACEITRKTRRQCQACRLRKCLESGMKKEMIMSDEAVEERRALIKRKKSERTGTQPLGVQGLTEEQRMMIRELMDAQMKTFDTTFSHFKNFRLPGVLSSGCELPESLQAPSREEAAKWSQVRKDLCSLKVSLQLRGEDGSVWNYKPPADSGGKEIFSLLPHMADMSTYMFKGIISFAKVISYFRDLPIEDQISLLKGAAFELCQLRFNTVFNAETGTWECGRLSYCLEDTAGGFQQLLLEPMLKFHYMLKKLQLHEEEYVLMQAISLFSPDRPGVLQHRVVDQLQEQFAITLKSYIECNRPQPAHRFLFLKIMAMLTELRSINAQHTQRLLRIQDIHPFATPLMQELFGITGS
Cytochrome P450 2C19 (Homo sapiens), sequence (P33261 whole entry, looked up): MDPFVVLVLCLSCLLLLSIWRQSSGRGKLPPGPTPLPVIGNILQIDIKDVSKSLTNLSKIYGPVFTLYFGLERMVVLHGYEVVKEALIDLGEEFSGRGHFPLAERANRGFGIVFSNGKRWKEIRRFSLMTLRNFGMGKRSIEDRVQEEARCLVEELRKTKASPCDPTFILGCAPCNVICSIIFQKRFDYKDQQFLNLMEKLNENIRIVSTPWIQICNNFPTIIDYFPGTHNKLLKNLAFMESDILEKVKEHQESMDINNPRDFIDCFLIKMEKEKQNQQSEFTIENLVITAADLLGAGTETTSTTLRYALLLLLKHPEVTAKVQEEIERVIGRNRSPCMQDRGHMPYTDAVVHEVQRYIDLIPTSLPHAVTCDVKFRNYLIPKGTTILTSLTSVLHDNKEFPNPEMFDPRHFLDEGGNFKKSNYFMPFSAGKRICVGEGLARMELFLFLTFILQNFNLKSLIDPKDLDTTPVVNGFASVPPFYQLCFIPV
Cytochrome P450 2D6 (Homo sapiens), sequence (P10635 whole entry, looked up): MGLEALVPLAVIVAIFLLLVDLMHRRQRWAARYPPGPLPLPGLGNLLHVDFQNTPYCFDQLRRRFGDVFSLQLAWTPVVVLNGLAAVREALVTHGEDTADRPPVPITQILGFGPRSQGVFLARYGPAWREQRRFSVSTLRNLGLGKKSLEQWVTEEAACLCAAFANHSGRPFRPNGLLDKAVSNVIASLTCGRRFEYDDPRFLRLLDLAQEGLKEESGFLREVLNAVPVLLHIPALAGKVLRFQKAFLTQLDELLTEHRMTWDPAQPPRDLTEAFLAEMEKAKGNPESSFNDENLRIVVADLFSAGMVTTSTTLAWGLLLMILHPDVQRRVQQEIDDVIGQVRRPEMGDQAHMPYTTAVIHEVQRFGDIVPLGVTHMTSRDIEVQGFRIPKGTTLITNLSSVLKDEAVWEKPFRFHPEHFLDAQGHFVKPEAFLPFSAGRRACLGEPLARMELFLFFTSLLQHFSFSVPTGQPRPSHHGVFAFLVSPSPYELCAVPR

CC(C(=O)O)c1ccc(CC2CCCC2=O)cc1 (stereo not given)
inactive: [1] | [2] | [3] | [4] | [5] | [6] | [7] | [8] | [9] | [10] | [11]

CC1(C)C(O)C(C)(C)C1O (stereo not given)
inactive: [1] | [2] | [3] | [4] | [5] | [6] | [7] | [8] | [9] | [10] | [11]

CCCCCSCCCCC
inactive: [1] | [2] | [3] | [4] | [5] | [6] | [7] | [8] | [9] | [10] | [11]

NC(=O)c1ccc(N)cc1
inactive: [1] | [2] | [3] | [4] | [5] | [6] | [7] | [8] | [9] | [10] | [11]

CC(C)(C)NCCNC(C)(C)C
inactive: [1] | [2] | [3] | [4] | [5] | [6] | [8] | [9] | [10] | [11]
active: [7] 35.6 µM

NS(=O)(=O)c1ccccc1Cl
inactive: [1] | [2] | [3] | [4] | [5] | [6] | [7] | [8] | [9] | [10] | [11]

O=c1cc(-c2ccccc2)oc2ccccc12
active: [2] 68.2 µM | [5] 54.5 µM and 24.2 µM | [7] 31.7 µM and 7.92 µM | [8] 17.8 µM and 15.4 µM | [9] 317 nM and 477 nM
inactive: [1] | [3] | [4] | [6] | [10] | [11]

O=C(O)CCCc1ccccc1
inactive: [1] | [2] | [3] | [4] | [5] | [6] | [7] | [8] | [9] | [10] | [11]

OCCCC1CCCCC1
inactive: [1] | [2] | [3] | [4] | [5] | [6] | [7] | [8] | [9] | [10] | [11]

CCOC(=O)c1ccc(C)cc1
inactive: [1] | [2] | [3] | [4] | [5] | [6] | [7] | [8] | [9] | [10] | [11]

CN1CCCC1
inactive: [1] | [2] | [3] | [4] | [5] | [6] | [7] | [8] | [9] | [10] | [11]

C=C(C)CS(=O)(=O)O
inactive: [1] | [2] | [3] | [4] | [5] | [6] | [7] | [8] | [10] | [11]
active: [9] 35.6 µM

COCCCOCCCOC
inactive: [1] | [2] | [3] | [4] | [5] | [6] | [7] | [8] | [9] | [10] | [11]

Cc1sccc1Br
inactive: [1] | [2] | [3] | [4] | [5] | [6] | [7] | [8] | [9] | [10] | [11]

O=C(O)CNC(=O)c1ccc([N+](=O)[O-])cc1
inactive: [1] | [2] | [3] | [4] | [5] | [6] | [7] | [8] | [9] | [10] | [11]

CCOC(=O)C(=O)OCC
active: [6] 31.7 µM
inactive: [1] | [2] | [3] | [4] | [5] | [7] | [8] | [9] | [10] | [11]

CCSC(=O)N(CC(C)C)CC(C)C
inactive: [1] | [2] | [3] | [4] | [5] | [6] | [7] | [8] | [9] | [10] | [11]

C[C@H]1C[C@@H](O)CC(C)(C)C1
inactive: [1] | [2] | [3] | [4] | [5] | [6] | [7] | [8] | [9] | [10] | [11]

CC(C)CNCC(C)C
inactive: [1] | [2] | [3] | [4] | [5] | [6] | [7] | [8] | [9] | [10] | [11]

NS(=O)(=O)c1ccc(C(=O)O)cc1
inactive: [1] | [2] | [3] | [4] | [5] | [6] | [7] | [8] | [9] | [10] | [11]

Reference: PubChem BioAssay (Tox21)
